Screening results (PubChem)
CHO-K1 Ca PAM: nonselective calcium activators in parental CHO-K1 cells, primary screen, counter-screen for M1 PAM project, cell-based, Fluo-8 calcium fluorescence, full deck, 1536-well | actives 0.02% (n = 360,000) | activation, % at 3 µM | ATP EC20; 0% at ATP EC20, 100% at ATP max;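 active means activation above the run cutoff, the mean activation of all test compounds plus 3 SD, cut at about 40% in these data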;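 further: peak over basal fluorescence ratio in a 140 s read after ATP addition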
CHO-K1 Ca antag: M1 antagonist counterscreen hit in parental CHO-K1 cells; ATP-induced calcium, Fluo-8 fluorescence; inhibition, % at 3 µM; actives 0.6% (n = 360,000);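 active means inhibition above a per-plate cutoff, the plate's mean sample inhibition plus 3 SD, cut at about 24% in these data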
M1 ag: human M1 muscarinic receptor agonists, primary screen, Fluo-8 calcium fluorescence, CHO-K1 cells, HTS; CHO-K1 hM1, agonist mode; 0% DMSO, 100% acetylcholine EC100; activation, % at 3 µM; actives 0.33% (n = 360,000); AID 588814, 2011;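 active means activation above the run's mean compound activation plus 3 SD, cut at about 16% in these data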;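 further: peak over basal fluorescence ratio within a 140 s kinetic read after compound addition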
Target sequence (P11229 whole entry, looked up): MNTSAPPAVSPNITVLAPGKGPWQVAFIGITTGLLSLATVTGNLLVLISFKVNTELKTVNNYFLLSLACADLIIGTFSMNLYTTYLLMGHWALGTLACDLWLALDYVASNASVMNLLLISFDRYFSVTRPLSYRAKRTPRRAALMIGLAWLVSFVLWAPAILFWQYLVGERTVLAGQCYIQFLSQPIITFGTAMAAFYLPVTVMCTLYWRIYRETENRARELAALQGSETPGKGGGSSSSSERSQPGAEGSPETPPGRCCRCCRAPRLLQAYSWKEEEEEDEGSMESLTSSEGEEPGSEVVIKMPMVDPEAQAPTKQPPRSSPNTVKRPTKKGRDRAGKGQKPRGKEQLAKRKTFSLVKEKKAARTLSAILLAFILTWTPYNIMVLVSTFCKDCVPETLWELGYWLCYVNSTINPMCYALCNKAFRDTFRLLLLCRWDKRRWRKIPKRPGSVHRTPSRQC
CHO-K1 Ca ag: counter-screen for M1 agonists: effect in parental CHO-K1 cells | Fluo-8 calcium fluorescence; scaled to maximal ATP response, vehicle zero | activation, % at 3 µM | actives 0.48% (n = 360,000) | AID 602248, 2012; in the data active means activation above about 15%;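 further: untransfected CHO-K1 host cells lacking M1 receptor as counterscreen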
M1 antag: human M1 muscarinic receptor antagonists, primary screen, CHO-K1 cells, Fluo-8 calcium fluorescence, 1536-well. Muscarinic acetylcholine receptor M1 (Homo sapiens), P11229. CHO-K1 hM1, ACh EC80 antagonist. inhibition, % at 3 µM. actives 1.3% (n = 360,000). AID 588852, 2011;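 active means percent inhibition above its own plate's cutoff, namely the mean of that plate's compound wells plus 3 SD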;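 further: peak over basal fluorescence ratio during 140 s after agonist addition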
CHRM1 PAM: human M1 muscarinic receptor positive allosteric modulators, primary screen, CHO-K1 cells, Fluo-8 calcium fluorescence, 1536-well; Muscarinic acetylcholine receptor M1 (Homo sapiens), P11229; actives 0.088% (n = 360,000); activation, % at 3 µM; CHO-K1 hM1, ACh EC20; 0% = ACh EC20, 100% = maximal ACh; in the data active means activation above about 19%, passing the limit was not always enough
Each line names hits and unclear results; the compound was inactive in the other large screens. Only some compounds are listed: those with a hit (about 2.4% of all), similar ones and a draw of the others.

CCC(C)N(C(=O)Cn1c(Cl)nc2c1c(=O)n(C)c(=O)n2C)C1CCS(=O)(=O)C1 (configuration not stated)	none
CCOc1ccc(NC(=O)CN2C(=O)NC(C)(c3ccc(OC(F)F)cc3)C2=O)cc1 (configuration not stated)	M1 ag 32, CHO-K1 Ca ag 19
O=C(CNC(=O)C1CCCCC1)Nc1cc(Cl)ccc1Cl	CHO-K1 Ca antag 25
CN1CCN(C(CNC(=O)C(=O)NC2CCCC2)c2ccc(F)cc2)CC1 (configuration not stated)	CHO-K1 Ca antag 53
CCOC(=O)C1CCCN(Cc2cn[nH]c2-c2ccc(F)cc2F)C1 (configuration not stated)	CHO-K1 Ca ag 18
Cc1ccc(NC(=O)c2ccccc2NS(=O)(=O)c2ccc(F)cc2)cc1S(=O)(=O)N1CCCCC1	CHO-K1 Ca antag 26
CCOC(=O)c1cc(C#N)c(SC)nc1C	none
CC(=O)Nc1ccc(S(=O)(=O)N2CCN(CC(O)COc3ccc4ccccc4c3)CC2)cc1 (configuration not stated)	M1 antag 34
O=c1cc(-c2ccccc2)nc(/C=C/c2ccccc2)[nH]1	CHO-K1 Ca ag 17
O=C(/C=C/c1c(F)cccc1Cl)NCc1ccco1	none
O=C1NC[C@@H](c2ccccc2)OC(=O)[C@H](Cc2ccc(F)cc2)C/C=C\C[C@H]1CC(=O)N(CCO)Cc1ccccc1	none
Cc1cccc(/C(N)=N/OC(=O)CCc2ccccc2)c1	M1 antag 31.5
Cc1ccccc1SCC(=O)OCC(=O)Nc1sccc1C(N)=O	CHO-K1 Ca antag 28, CHO-K1 Ca ag 16
Cc1ccc(NC(=O)c2ccccc2Cl)c(Cl)c1	none
OC(C#CCN1CCCC1)(c1ccccc1)c1cccnc1 (configuration not stated)	M1 antag 99.5
COc1ccc2c(c1)CCN(C(=O)CCl)C2C1C(=O)CCCC1=O (configuration not stated)	M1 ag 25
CCOc1cc(/C=C/C(=O)Nc2ccc(C(=O)NCCN(CC)CC)cc2)ccc1OCC(C)C	M1 antag 64
CN(C)S(=O)(=O)c1cccc(NC(=O)COc2ccccc2C(=O)Nc2ccccc2)c1	M1 antag 41
CCOC(=O)CNC(=O)CNC(=O)c1nn(-c2ccc(OC)c(OC)c2)c(=O)c2ccccc12	none
COc1cccc(CNc2ccc(F)c([N+](=O)[O-])c2)c1O	M1 antag 90
Cc1ccc(S(=O)(=O)N2CCN(C(=O)COC(=O)CCOc3ccc(C(C)(C)C)cc3)CC2)cc1	M1 antag 34
COc1ccc(-c2c[n+]3c(n2-c2ccc(C)cc2)CCCCC3)cc1	none
C=CCNc1ncnc2c1cnn2-c1ccc(Cl)cc1	none
Cc1ccc(OCC(=O)Nc2ccc(N3CCN(C(=O)c4ccco4)CC3)cc2)cc1C	CHO-K1 Ca ag 15
Oc1ccc2ccccc2c1CN1CCN(C/C=C/c2ccccc2)CC1	M1 antag 77
O=C(NCCc1ccccc1)c1ccc(S(=O)(=O)N2CCCC2)cc1	none
Cc1cccc(NC(=O)c2cc(-c3ccco3)nc3ccccc23)n1	none
CC1CN(C(=O)c2ccc(NS(=O)(=O)c3ccc(C(C)(C)C)cc3)cc2)CC(C)O1 (configuration not stated)	M1 ag 39, CHO-K1 Ca ag 25
COc1ccc(NC(=O)CN2CCN(CC(=O)Nc3ccccc3Cl)CC2)c(OC)c1	none
CN(C)Cc1ccc(F)cc1Sc1ccc(Cl)cc1Cl	M1 antag 52
